# Compound activity deposited in PubChem BioAssay by The Scripps Research Institute Molecular Screening Center.
# TTR transcr act = increases transthyretin transcription | SH-SY5Y TTR promoter Gaussia luciferase, luminescence; 100% = recombinant luciferase protein wells | activation, % at 16.7 µM | 1.3% of 92,000 active | AID 1117267;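 active = activation above the mean of all tested compounds plus 3 SD, cut at about 9.5% in these data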;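 also: cells exposed to compounds for one day before reading; 0% = median of all test compound wells on the plate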
# TTR inh HuH7 = HuH7 TTR transcription inhibition, counter-screen. shares compounds with TTR transcr act. 4% of 1,100 active. HuH7 TTR promoter-Gaussia luciferase reporter, luminescence. inhibition, % at 16.7 µM;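 active = average inhibition above the solvent-only control wells' mean plus 3 SD, cut at about 15% in these data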;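 also: 0% = cells with DMSO only and 100% = cells with inhibitor control FD; inhibitors lower well luminescence so higher value means more inhibition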
# TTR up confirm = human TTR transcription activation, confirmation; shares compounds with TTR transcr act; SHSY5Y TTR promoter Gaussia luciferase, luminescence; 100% = purified Lucia enzyme wells, no cells; activation, % at 16.7 µM; 1,100 tested, under 10 active; AID 1117280;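 active = mean activation above a set limit taken from the earlier primary screen, cut at about 11% in these data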;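 also: 0% = DMSO-treated cells and 100% = recombinant Lucia luciferase without cells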
# Active calls of the source: *. The entries come from a sample that favours hits as a whole.
SMILES,TTR transcr act,others
CCOc1cc(CNC2CCCC2)ccc1OCc1ccccc1Cl,0,
C=CCN(Cc1ccc(OC)cc1OC)C(C#CCCCC)c1ccccc1 (stereo not given),-1,
Cc1cccc(CSc2nnc3c(n2)[nH]c2ccccc23)c1,-1,
O=C(Cn1ccc(C(F)(F)F)n1)N/N=C/c1cccs1,-1,
COc1ccccc1Cn1nc(C(=O)O)c2ccccc2c1=O,2,
CC(Cc1cccs1)NC(=O)CCCn1nnnc1CN1CCOCC1 (stereo not given),0,
CC1=C(C(=O)OC(C)C)C(c2cccs2)N2C(=O)CCSC2=N1 (stereo not given),-2,
O=C(N/N=C/c1cccc([N+](=O)[O-])c1)c1cc[n+](CCO)cc1,0,
COc1nc(-c2ccccc2)ncc1S(=O)(=O)c1ccccc1,1,
COc1ccc(C(=O)NCC(=O)N/N=C(\C)c2ccco2)cc1OC,1,
O=C(COc1ccc(S(=O)(=O)N2CCCC2)cc1Cl)NCc1ccc2c(c1)OCO2,14*,
Cc1ccc(C#N)c(SCc2cccc(Br)c2)n1,13*,TTR inh HuH7=-11;TTR up confirm=8
CCc1cc(C(=O)c2ccc(OC)cc2)c(NC(=O)CC(C)(C)CC(=O)O)s1,-1,
CC(C)(C)S(=O)N1Cc2cc(CO)cc(CCO)c2[C@H]1CCO (stereo not given in full),1,
CC(C)CC1CCCC12NC(=O)NC2=O (stereo not given),1,
COc1ccc(C2NC(=O)c3ccccc3N2)cc1COc1ccc(NC(C)=O)cc1 (stereo not given),1,
CN(C)c1ccc(C(=O)OCC(=O)N2CCCCCC2)cc1,-2,
O=C(COc1ccc(-n2cnnn2)cc1)Nc1ccc(F)c(F)c1,13*,TTR inh HuH7=-18;TTR up confirm=1
COC[C@H]1CCCN1c1cccc2c1S(=O)(=O)N1CC[C@@H](C1)O2,0,
CCOC(=O)C1CCN(C(=O)Cn2nc(C)n3nc(-c4ccc(OC)cc4)cc3c2=O)CC1,11*,TTR inh HuH7=-6;TTR up confirm=-1
Cc1cc(N2CCN(C(=O)c3ccco3)CC2)n2ncc(-c3ccccc3)c2n1,0,
CCOC(=O)C1=CN(Cc2cccc(F)c2)S(=O)(=O)N(CC)C1c1ccccc1 (stereo not given),-1,
CSc1ncccc1C(=O)OCc1c(F)cccc1Cl,0,
Cc1ccc(C#N)c(SCc2cc3c(cc2Cl)OCO3)n1,6,
Cc1cccc(C)c1NC(=O)CN(C)C(=O)c1cccc(S(=O)(=O)N2CCN(C)CC2)c1,15*,TTR inh HuH7=-7;TTR up confirm=-1
SMILES,TTR transcr act,others
COc1ccc(-c2nc3cc(C)c(Br)c(C)n3c2CC2CCCCC2)cc1OC,2,
Cc1cc(C)c(NC(=O)CN(C)C(=O)c2ccc(OCc3ccccc3)cc2)c(C)c1,-1,
O=C(c1ccccc1F)c1cc2c(cc1[N+](=O)[O-])OCCO2,1,
CCCCCCC(=O)Oc1cccc(C2=CC(=O)CC(C)(C)C2=O)c1,9.7*,TTR inh HuH7=0;TTR up confirm=0
COc1cc(C2C(c3ccccc3)C(c3cc(OC)cc(=O)o3)C2c2ccccc2)oc(=O)c1 (stereo not given),1,
Cc1ccc(NC(=O)c2scc3c2CCCC3)cc1,22*,TTR inh HuH7=10;TTR up confirm=-2
COc1ccc(S(=O)(=O)Nc2ccc(C)cn2)cc1,14*,TTR inh HuH7=-12;TTR up confirm=6
CC(CCCCCCCCC(=O)O)N(CCO)C(=O)OC(C)(C)C (stereo not given),10*,TTR inh HuH7=-5;TTR up confirm=0
O=C(COc1ccc(Cl)cc1)N(Cc1ccc(F)cc1)C1CCS(=O)(=O)C1 (stereo not given),1,
CCOC(=O)[C@H]1[C@H]2COc3ccc(Br)cc3[C@@H]2N2C(=O)N(c3ccc(F)cc3)C(=O)[C@@]12C,-2,
Cc1cc(NC(=O)C(C)SCC(=O)OC(C)C(=O)Nc2ccc(F)cc2Cl)no1 (stereo not given),12*,TTR inh HuH7=-9;TTR up confirm=0
COC(=O)[C@]12C[C@H](CC(=O)NCc3cccc4ccccc34)C(=O)N(Cc3ccco3)C1=C[C@H](COCc1ccccc1)O[C@@H]2C,0,
CCc1ccc(-c2cc3c(=O)n(CC(=O)NCCN4CCCCC4C)nc(C)n3n2)cc1 (stereo not given),5,
Cc1scc(C(=O)NNC(=S)NC(C)c2ccccc2)c1C (stereo not given),-1,
CCN(CC)S(=O)(=O)c1ccc(OC)c(NC(=O)c2cc(=O)[nH]c3ccccc23)c1,0,
CCCCOc1ccccc1C(=O)NNC(=S)NC(=O)c1ccccc1[N+](=O)[O-],-6,
CC(C)(C)NC(=O)C(c1ccnc2ccccc12)n1c(=O)c(-c2ccco2)nc2ccccc21 (stereo not given),-1,
O=C(NNc1nc2ccccc2nc1C(F)(F)F)c1ccccc1,10*,TTR inh HuH7=-10;TTR up confirm=-1
COc1nc(Oc2ccc(/C=N/O)cc2)nc(N(C)C)n1,-1,
Cc1cc(C(=O)O)c(C)n1Cc1ccncc1,-1,
COc1ccc(CC(=O)c2ccc(OC)c(OC)c2)cc1,1,
COc1cccc(NC(=O)CSc2ccc(-c3sc(C)nc3C)nn2)c1,-2,
Cc1ccc(-c2cc(-c3ccccc3)nc(NN)n2)cc1,3,
Cc1cc(C(=O)N/N=C/C(Cl)=C/c2ccccc2)c(C)o1,-3,
Cc1cccc(N(C)c2cc(-c3ccc(F)cc3)nc3ccnn23)c1,2,
SMILES,TTR transcr act,others
O=C(NCc1ccc(OC(F)(F)F)cc1)c1cc(-c2ccccc2)nn1CC1CC(c2cccnc2)=NO1 (stereo not given),0,
CCCC[C@H](C(=O)N(C)c1cccc(OC)c1)[C@@H](O)c1ccc(Cl)cc1,-2,
Cc1ccc(CN2CCCCC(NC(=O)c3cccc(F)c3)C2=O)cc1 (stereo not given),1,
Cc1cccc(CSc2nc3c(cc2C#N)CCC3)c1,-2,
COc1ccc(CCNC(=O)c2cnn(-c3ccccc3)c2N)cc1OC,0,
Cn1nc2c(c1C(=O)N1CCCC(C(=O)c3cc(F)ccc3F)C1)CCCC2 (stereo not given),12*,TTR inh HuH7=-19;TTR up confirm=-1
O=C(COC(=O)c1cc[n+]([O-])cc1)Nc1ccccc1Sc1ccccc1,0,
CCC[C@H]1[C@@H](OC(=O)NCc2cccs2)CC[C@@]23CCCN2C(=O)CCC[C@@H]13,1,
C[C@@H]1CCN(C2CC2)S(=O)(=O)c2ccc(N3CCC[C@H]3C)cc2O1,0,
